From PubChem BioAssay (EPA / NIEHS)
The source made the active and inactive calls. How the source made its calls: active means hit-call score of the fitted dose curve at least 0.9, where 1 is the maximum; inactive means score below 0.9.

Assay: CCTE_Harrill_HTTr_Viability_MCF7: CCTE's 6-hour Cell Viability Assessment for the High-Throughput Transcriptomics (HTTr) Platform, in MCF-7 cells cultured in DMEM + 10% fetal bovine serum, Harrill Lab (AID 2284010)
In short: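 Eight-point concentration series, six-hour exposure. Propidium iodide exclusion imaged to assess membrane integrity as a cytotoxicity readout; bidirectional fitting was done with DMSO as negative control and activity baseline.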

| SMILES | outcome |
| --- | --- |
| CCCCCCCCCCCC[N+](C)(C)[O-] | inactive |
| COC(=O)Nc1nc2ccc(S(=O)c3ccccc3)cc2[nH]1 (stereo not given) | inactive |
| O=C1CC2(CCCC2)CC(=O)N1CCCCN1CCN(c2ncccn2)CC1 | inactive |
| O=C1NC(=O)c2ccc3c4ccc5c6c(ccc(c7ccc1c2c73)c64)C(=O)NC5=O | inactive |
| CCCCC(C)=O | inactive |

Assay: CCTE_Harrill_HTTr_Apoptosis_MCF7: CCTE's 6-hour Apoptosis Assessment for the High-Throughput Transcriptomics (HTTr) Platform, in MCF-7 cells cultured in DMEM + 10% fetal bovine serum, Harrill Lab (AID 2284011)
In short: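 High-content imaging of CellEvent Caspase 3/7 Green signal follows a six-hour exposure, with eight concentrations per chemical. MCF-7 cells grown in DMEM plus 10% fetal bovine serum; activity fitted in both directions against DMSO.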

| SMILES | outcome |
| --- | --- |
| CCCCCCCCCCCC[N+](C)(C)[O-] | inactive |
| COC(=O)Nc1nc2ccc(S(=O)c3ccccc3)cc2[nH]1 (stereo not given) | inactive |
| O=C1CC2(CCCC2)CC(=O)N1CCCCN1CCN(c2ncccn2)CC1 | inactive |
| O=C1NC(=O)c2ccc3c4ccc5c6c(ccc(c7ccc1c2c73)c64)C(=O)NC5=O | inactive |
| CCCCC(C)=O | inactive |
